Source: PubChem
Only a selection was taken, and hits are over-represented in it overall.
HT1080 IDH1KD tx – HT-1080 IDH1 knockdown cell toxicity (counter line); HT-1080 IDH1 knockdown viability, ATP luminescence, 48 h; Potency, µM (top dose mostly 46.1 µM), for the others: at the highest dose activity, negative = toxicity, hits mostly cytotoxic; 360,000 tested, 2% active;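 also: potency is read from the fitted curve at half-maximal effect; 0% = DMSO wells and -100% = cell-free medium wells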
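Assay cells: HT-1080 with IDH1 knockdown, 750 per well, RPMI/5% FBS. Exposure: 48 h at 37 °C following 2 h pre-incubation. Read: CellTiter-Glo luminescence; fitted concentration-response, curve class assigned.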
IL1B secr inh – inflammasome signaling inhibition, IL-1 beta readout. THP-1 LPS/ATP IL-1B secretion, AlphaLISA, 16 h; stronger effect = lower value. activity change, % at 57.5 µM. 360,000 tested, 4.7% active; in the data active = activity change below about -50%; inconclusive = mostly about -30% to -49%
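Secreted IL-1B measured by AlphaLISA bead assay after 16 h compound exposure of THP-1 cells; compounds (final up to 57.5 uM) added 1 h before LPS (250 ng/mL) and ATP (1.25 mM) stimulation; lower signal means less secretion.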
12-LOX inh – inhibitors of human 12S-lipoxygenase ALOX12. P18054. purified 12hLO, xylenol orange hydroperoxide absorbance. Potency, µM (highest dose often 108 µM), without a hit: at the highest dose activity change, negative = inhibition, hits mostly inhibitors. 580,000 tested, 1.1% active. AID 1671190; also: potency is read from the fitted curve at half-maximal effect
Target sequence (P18054 whole entry, looked up): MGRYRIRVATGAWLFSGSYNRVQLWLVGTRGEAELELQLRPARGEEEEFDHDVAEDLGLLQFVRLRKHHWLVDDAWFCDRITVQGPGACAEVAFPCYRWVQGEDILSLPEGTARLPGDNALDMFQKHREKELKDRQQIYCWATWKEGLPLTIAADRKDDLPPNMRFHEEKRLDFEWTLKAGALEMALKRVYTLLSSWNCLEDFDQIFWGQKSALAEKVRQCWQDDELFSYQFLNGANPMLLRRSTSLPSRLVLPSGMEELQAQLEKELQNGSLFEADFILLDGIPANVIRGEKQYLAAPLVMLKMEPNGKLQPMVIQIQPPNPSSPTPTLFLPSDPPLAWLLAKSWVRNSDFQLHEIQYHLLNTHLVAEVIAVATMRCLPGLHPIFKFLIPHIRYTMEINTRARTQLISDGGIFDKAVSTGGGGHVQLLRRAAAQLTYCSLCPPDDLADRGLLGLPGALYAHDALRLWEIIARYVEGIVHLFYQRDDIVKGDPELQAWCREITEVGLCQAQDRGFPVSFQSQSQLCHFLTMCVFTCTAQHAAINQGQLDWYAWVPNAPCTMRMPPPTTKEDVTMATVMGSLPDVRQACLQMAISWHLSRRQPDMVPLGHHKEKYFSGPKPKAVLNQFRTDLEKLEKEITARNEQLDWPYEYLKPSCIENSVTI
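Purified human 12hLO at 150 nM in 25 mM Hepes, 0.01% Triton X-100, pH 7.0, preincubated 15 min at room temperature with compound. Reaction started with 40 uM arachidonic acid, 30 min at room temperature. Hydroperoxide measured by Fe-xylenol orange, 573/405 nm absorbance ratio.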
HT1080-NT tox – kills 2HG-producing HT-1080-NT fibrosarcoma cells. HT-1080-NT fibrosarcoma viability, CellTiter-Glo ATP luminescence, 48 h. Potency, µM (highest dose often 46.1 µM), for the others: top-dose activity, negative = less viability, hits mostly cytotoxic. 360,000 tested, 1.6% active. AID 686970;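 also: NT is the 2HG producing partner of a matched IDH1 knockdown line; potency is read from the fitted curve at half-maximal effect; 0% = DMSO-treated cells and -100% = media-only wells without cells; nearly all actives have a fitted effect of over 55% in size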
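Toxicity toward the 2HG-producing NT line was scored as %Activity, normalised to DMSO and no-cell wells, from CellTiter-Glo luminescence after 48 hours' treatment.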
TDP1 cell noCPT – qHTS for Inhibitors of human tyrosyl-DNA phosphodiesterase 1 (TDP1): qHTS in cells in absence of CPT; DT40 Tdp1-/- hTDP1 cells, no CPT, ATP luminescence, 48 h; Potency, µM (top dose mostly 46.2 µM), without a hit: top-dose activity change, negative = growth inhibition, most hits filed as inhibitors; 420,000 tested, 15% active; also: potency is read from the fitted curve at half-maximal effect; nearly all actives have a fitted effect of over 55% in size
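Seeded 400 DT40-hTDP1 cells/well (vehicle DMSO, no 20 nM CPT); pinned compounds; ≥48 hr at 37 °C; CellTiter-Glo luminescence as viability measure.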
DT40 TDP1 CPT – growth inhibition of DT40 Tdp1-/-;hTDP1 cells with camptothecin (screen for TDP1 inhibitors). Potency, µM (doses to about 46.2 µM), for the others: top-dose activity change, negative = growth inhibition, most hits filed as inhibitors. 420,000 tested, 12% active. chicken DT40 Tdp1-/-;hTDP1 cells + 20 nM CPT, ATP luminescence, 48 h. AID 686979; also: potency is read from the fitted curve at half-maximal effect; nearly all actives have a fitted effect of over 55% in size
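Cell growth measured by CellTiter-Glo luminescence after a minimum 48 h, 37 C compound exposure with 20 nM CPT in Tdp1-knockout DT40 cells stably expressing hTDP1, seeded 400/well; qHTS titration format.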
Starred values were filed as active, the others as inactive; ? = inconclusive; . = not tested or not shown; [ ] = remark or other dose. Unless noted, calls follow the shape of the dose curve; as a rule, active = well fitted curve in the direction sought with a large enough effect; inconclusive = small, poorly fitted or top-dose-only effect, or another doubt; inactive = no such curve, though single readings can be large; an effect the other way counts as inactive or inconclusive. Unless noted, % is scaled to controls: 0 for no effect and ±100 for the full control effect.

SMILES	HT1080 IDH1KD tx	IL1B secr inh	12-LOX inh	HT1080-NT tox	TDP1 cell noCPT	DT40 TDP1 CPT
O=c1[nH]c(Nc2ccccc2)nc2nccc(-c3ccco3)c12	.	.	35µM*	.	.	.
CCN(CC)c1ccc(/C=C(\C#N)C(=O)NCc2ccccc2)cc1	-16%	?	.	-1%	?	-3%
CN(C)CCCNC(=O)/C(=C/c1ccc(-c2ccc([N+](=O)[O-])cc2)o1)NC(=O)c1ccccc1	-9%	-16	?	-20%	-24%	?
Cc1ccc(CN2CCCn3nc(C(=O)NCc4cc(C)ccc4C)cc3C2=O)cc1	.	.	0%	.	16µM*	15µM*
CN(CC(=O)Nc1ccccc1)CC(=O)Nc1ccccc1Cl	-1%	15	0%	8%	9%	-14%
O=C(Cc1ccccc1)Nc1ccc(O)c(-c2nc3ccccc3o2)c1	.	.	-3%	.	.	.
CCCN(C(=O)Cn1cnc2sc(C)c(S(=O)(=O)N3CCN(c4ncccn4)CC3)c2c1=O)c1cccc(C)c1	.	.	?	.	15µM*	-26%
S=C(N/N=C/c1ccc(Cl)cc1)N1CCOCC1	10%	27	?	4%	0.018µM*	0.0092µM*
Cc1cc(C)c2c(CN3CCN(c4ccccn4)CC3)cc(=O)oc2c1	.	.	-9%	.	.	.
C(=N\c1nc2ccccc2n1Cc1ccccc1)/c1cccs1	-18%	-68*	21%	0%	?	?
O=C(CN1CCc2sccc2C1c1cccs1)Nc1cccc(F)c1 (stereo unspecified)	.	.	2%	.	.	.
CCCOc1ccc(NC(=O)CC2C(=O)N(c3cccc(OC)c3)C(=O)N2Cc2cccs2)cc1 (stereo unspecified)	.	.	-29%	.	21µM*	?
Cc1ccccc1-n1ncc2c1NC(=O)CC21C(=O)N(CC(N)=O)c2c(C)cccc21 (stereo unspecified)	.	.	10%	.	.	.
COc1ccc(-c2coc3c(CN4CCCCC4C)c(O)ccc3c2=O)cc1 (stereo unspecified)	7%	-6	11%	-3%	18µM*	6.5µM*
CNc1ccc(C(=O)N2CCC(CCn3cccn3)CC2)cn1	.	.	3%	.	.	.
COc1cccc(NC(=O)c2oc3ccc(S(=O)(=O)N4CCCCCC4)cc3c2C)c1	.	.	-16%	.	18µM*	18µM*
O=C(NCc1ccc(NC(=O)C2CC2)cc1)c1ccc[n+]([O-])c1	.	.	-17%	.	.	.
Cc1ccc(NC(=S)N/N=C2\CCCCC2C)cc1 (stereo unspecified)	?	4	?	?	9.2µM*	5.2µM*
CCC1CCCCN1Cc1c(O)ccc2c(=O)c(-c3ccccc3)coc12 (stereo unspecified)	?	3	-62%	?	10µM*	7.3µM*
CCOC(=O)c1cnc2cc(C(F)(F)F)ccc2c1N1CCN(c2ccc(F)cc2)CC1	.	.	?	.	21µM*	?
CC(C)(C)c1cc(CCC(=O)NNC(=S)NC(=O)c2ccccc2)cc(C(C)(C)C)c1O	?	169	.	15µM*	3.7µM*	4.1µM*
Cc1ccccc1CN1CCN(C(=O)c2sc(-c3ccc(F)cc3)nc2C)CC1	.	.	0%	.	.	.
CCN(Cc1ccncc1)S(=O)(=O)c1ccc(C(C)=O)cc1	-11%	0	-12%	0%	12µM*	16µM*
COc1ccc(C2CC(c3ccc(Br)cc3)=NN2C(=O)CN2CCCC2)cc1 (stereo unspecified)	?	-62*	29%	?	12µM*	?
CCOC(=O)CSc1ccc(-c2nc3ccccc3[nH]2)cn1	-23%	-82*	0%	-20%	?	?
SMILES	HT1080 IDH1KD tx	IL1B secr inh	12-LOX inh	HT1080-NT tox	TDP1 cell noCPT	DT40 TDP1 CPT
Cc1cccc2c(=O)c(-c3ccccc3)c(N)oc12	.	.	22%	.	.	.
Cc1ccccc1N1CCN(c2ncnc3scc(-c4cccs4)c23)CC1	-16%	-10	0%	3%	9.2µM*	13µM*
Cc1ccc2nc(Nc3nc(CSc4nc5ccccc5s4)cc(=O)[nH]3)nc(C)c2c1	7%	1	2%	13%	15µM*	12µM*
CC1CCN(CCNC(=O)c2n[nH]c(=O)c3ccccc23)CC1	.	.	-3%	.	.	.
CCc1c(C#N)c(SCCC(=O)Nc2cccc(OC)c2)nc2c1C(=O)CC(C)(C)C2	-11%	0	0%	-4%	16µM*	?
CCn1c(NCc2cc(OC)c(OC)c(OC)c2)nc2ccccc21	-7%	24	-2%	-4%	-87%	?
Cc1cc(C(=O)N/N=C/c2ccc(Cl)c([N+](=O)[O-])c2)c(C)n1-c1ccc(F)cc1	21µM*	-53*	10%	?	15µM*	23µM*
CC(=O)c1ccc(OCC(O)CN2CCCC(C(F)(F)F)C2)cc1 (stereo unspecified)	.	.	-2%	.	.	.
COc1ccc(N2CC(C(=O)N3CCN(c4ncccn4)CC3)NC2=O)cc1 (stereo unspecified)	.	.	11%	.	.	.
Cc1ccccc1/C=C1\C(=O)Nc2ccc(F)cc21	-17%	5	0%	?	?	-24%
COc1ccc(-c2csc(NC(=O)c3nn(C)c(=O)c4ccccc34)n2)cc1	.	.	33%	.	.	.
